“And” between values parts separate entries of the source, which are not always exact repeats. Equal entries are not always repeated. The source made the active and inactive calls.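 The calls were made as follows, unless noted: active = compounds whose cell count with miR-34 switched on is under 0.7 times the count with it off; inactive = the rest.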

Results on four compounds are retold here after PubChem BioAssay.

A short description of experiment [1]: hESC survival regulators, cell-based (AID 493140; call rule not given here;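 also: cells exposed to compounds for four days before counting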). The note with it: human embryonic stem cell survival screen; stronger effect = higher value.
Experiment [2] can be described thus: liver-stage malaria parasite growth inhibition, primary screen, cell-based, HepG2, luciferase luminescence, HepG2 viability (AID 624349; in the data active = parasite load remaining mostly below about 12%, no sharp cut-off; inactive = mostly above about 10%;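 also: 100% = mean of DMSO negative control wells on the same plate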). The note with it: P. berghei liver stage in HepG2, luciferase luminescence, concentration not given here; parasite load remaining: stronger effect = lower value; viability: measured here: HepG2 viability without parasites.
Experiment [3] is described as follows: stimulators of nuclear beta-catenin in C2C12, primary screen, imaging, WNT3A-conditioned medium, mouse C2C12, NPC library (AID 1117326; in the data active = nuclear beta-catenin stimulation mostly above about 4.2%, no sharp cut-off; inactive = mostly below about 10%). As to conditions: stronger effect = higher value.
A short description of experiment [4]: stimulators of insulin release from INS-1E, primary screen, cell-based, 5 mM glucose, NPC library (AID 1117329;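 active = compound raises insulin release from rat beta cells at 5 mM glucose, no numeric limit stated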). The note with it: rat INS-1E insulin secretion, at 10 µM, stronger effect = higher value.
A short description of experiment [5]: growth inhibition of GSK3B-pretreated HCT116 cells – cell-based, CellTiter-Glo, 0.2 to 20 µM (AID 1117336;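 active = compounds lowering colon cancer cell viability after pretreatment blocking the GSK3B kinase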). As to conditions: HCT116 viability after GSK3B inhibitor, at 20 µM, stronger effect = higher value.
Experiment [6] can be described thus: inhibition of endothelial tube formation, primary screen, imaging, VEGF stimulated, CD31 staining, tube area, NPC library (AID 1117340;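 active = compound that reduces growth-factor-driven endothelial tube area in a mixed cell culture, no cutoff stated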). The note with it: VEGF-stimulated ADSC/ECFC co-culture, at 10 µM, stronger effect = higher value.
Experiment [7] in a line: glucagon-like peptide 1 release enhancers, primary assay, NCI-H716 cell line, NPC library (AID 1117341;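 active = compound raises GLP1 secretion from the human gut endocrine cells, with no numeric limit stated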). As to conditions: NCI-H716 cells, at 10 µM, stronger effect = higher value.
Experiment [8] is described as follows: HCT116 colon cancer cell growth inhibition, primary screen, CellTiter-Glo luminescence, NPC library (AID 1117342;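 active = compounds that lower survival of HCT116 colon cancer cells in the luminescence readout, no numeric limit stated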). The note with it: at 20 µM (top of the series).
Experiment [9] is described as follows: CellTiter-Glo luminescent readout of SW480 viability loss, NPC library primary (AID 1117343;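 active = compounds that lower viability of the colon cancer cells in the luminescence readout, with no numeric limit stated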). As to conditions: CellTiter-Glo luminescence; at 20 µM (top of the series) unless noted.
Experiment [10] is described as follows: decreased DLD-1 cellular survival, CellTiter-Glo luminescent readout, NPC compound collection, primary HTS (AID 1117346;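 active = compounds that lower survival of DLD-1 colon cancer cells in the luminescence readout, no cutoff given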). As to conditions: DLD-1 viability, CellTiter-Glo luminescence; at 20 µM (top of the series). A general note: ATP-based viability assays read luminescence as a measure of living cells.
The nature of experiment [11]: differential killing of epithelial or mesenchymal cells, primary screen, imaging, PC-3E GFP, TEM4-18 mCherry, co-culture (AID 1345086;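 active = compounds killing one labelled cell type while sparing the other, by normalised counts and ratio limits, not self-fluorescent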;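 as to all read-outs here: cells exposed to compound for 72 h before imaging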;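 as to red/green cell ratio (normalised): normalised mesenchymal count divided by normalised epithelial count so high means epithelial killing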). The note with it: imaging cell counts, at 1 µM; for red/green cell ratio (normalised): actives lie on both sides, counts scaled to control wells, 1 = unselective.
A short description of experiment [12]: sensitizers of A549 cells to miR-34 induction, primary screen, imaging, A549 dox-inducible miR-34, nuclei and caspase counts (AID 1347080). As to conditions: A549 miR-34 inducible, Hoechst nuclei count, 48 h.
Experiment [13] in a line: survival rescue of mitochondrial mutant cells in low glucose, primary screen, MELAS cybrids, Rieske KO mouse fibroblasts, CellTiter-Glo (AID 1508586;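 active = mean z-score across replicates of 1.96 or higher in either the MELAS or the Rieske mutant cell line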;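 also: z relative to plate mean and SD of compound and empty wells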).
Experiment [14] deals with NAD(+) hydrolase SARM1 (Homo sapiens) (UniProt Q6SZW1). Description: SARM1 TIR NADase inhibitors, cell lysate, NAD-Glo luminescence (AID 1508614;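 active = compound whose remaining NAD level is above about 45 nM, limit read from the data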;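 also: higher remaining NAD means stronger inhibition of SARM1 NADase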). As to conditions: SAM-TIR HEK293T lysate NADase, at 1 µM, stronger effect = higher value.
NAD(+) hydrolase SARM1 (Homo sapiens), sequence (Q6SZW1 whole entry, looked up): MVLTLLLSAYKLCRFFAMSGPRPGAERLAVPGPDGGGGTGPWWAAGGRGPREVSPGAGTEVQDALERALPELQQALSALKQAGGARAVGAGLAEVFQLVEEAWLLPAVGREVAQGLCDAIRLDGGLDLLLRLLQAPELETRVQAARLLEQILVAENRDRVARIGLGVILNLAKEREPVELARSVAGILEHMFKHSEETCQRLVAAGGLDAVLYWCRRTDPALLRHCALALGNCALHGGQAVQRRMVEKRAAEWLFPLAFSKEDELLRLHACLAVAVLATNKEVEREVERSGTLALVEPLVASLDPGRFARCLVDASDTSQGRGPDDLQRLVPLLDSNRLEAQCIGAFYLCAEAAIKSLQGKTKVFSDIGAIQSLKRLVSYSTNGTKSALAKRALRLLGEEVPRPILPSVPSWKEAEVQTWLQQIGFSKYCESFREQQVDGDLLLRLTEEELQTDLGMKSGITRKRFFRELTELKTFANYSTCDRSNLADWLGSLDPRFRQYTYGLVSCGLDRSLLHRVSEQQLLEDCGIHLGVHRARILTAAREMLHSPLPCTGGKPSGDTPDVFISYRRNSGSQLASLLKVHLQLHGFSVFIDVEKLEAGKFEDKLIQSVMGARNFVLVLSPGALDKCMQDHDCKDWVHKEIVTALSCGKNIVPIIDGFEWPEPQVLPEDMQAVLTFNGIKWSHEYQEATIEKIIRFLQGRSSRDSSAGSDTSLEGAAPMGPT
The mark [15] stands for this setting: measured here: epithelial PC-3E GFP cell survival.
Setting [16] is: measured here: mesenchymal TEM4-18 mCherry cell survival.
The mark [17] stands for this setting: stronger effect = lower value, cell number ratio, induced over uninduced.
[18] abbreviates: measured here: relative caspase fold change +Dox/-Dox.
[19] abbreviates: measured here: total cells with miR-34 induction, stronger effect = lower value.
Setting [20] is: measured here: total cells without miR-34 induction.
[21] abbreviates: MELAS cybrid survival, CellTiter-Glo 48 h, stronger effect = higher value.
[22] abbreviates: Rieske KO mouse fibroblast survival, CellTiter-Glo 72 h.

Turning to `CC(=O)CC(c1ccc([N+](=O)[O-])cc1)c1c(O)c2ccccc2oc1=O` (configuration not stated), the survival in [1] is 21.3 (inactive). Also, the parasite load remaining in experiment [2] was 45.5% (inactive) and 55% (inactive). Besides, the viability in experiment [2] is 108% and 91.9%. Further, the nuclear beta-catenin stimulation in experiment [3] (at 10 µM) is -1.1% (inactive); in [3] (stimulation, at 2 µM) it was -1.3%. Further, the insulin secretion stimulation in [4] is 0.6% (inactive). Moreover, in [5], the viability decrease was -2.5% (inactive). The tube area decrease in experiment [6] is -40.9% (inactive). Further, the GLP1 secretion stimulation in experiment [7] is -5.1% (inactive). For the same compound, the inhibition of viability in experiment [8] was 4.3% (inactive). Besides, the viability decrease (inhibition) in [9] is 21.6% (inactive); in experiment [10] it was 4.6% (inactive). The red/green cell ratio (normalised) in [11] was 0.82 (inactive). Besides, the normalised cell number turned out to be 1.28 in [11] (setting [15]) and 1.05 in experiment [11] (setting [16]). Besides, the values for the fold change in experiment [12] (setting [17]) and in experiment [12] (setting [18]) were 0.921 (inactive) and 1.68, respectively. The cell count was determined as 7660 in experiment [12] (setting [19]) and 8320 in experiment [12] (setting [20]). Moreover, the values for the z-score in experiment [13] (setting [21]) and in experiment [13] (setting [22]) were 0.273 (inactive) and 0.192, respectively. For the same compound, in experiment [14], the remaining NAD was 10 nM (inactive).
For `C[C@@H](O)[C@H]1C(=O)N2C(C(=O)O)=C(SCCN=CN)C[C@H]12`, the survival in experiment [1] is 8.25 (inactive). Also, in [2], the parasite load remaining was 97.9% (inactive) and 82.7% (inactive) and 21.5% (inactive). In addition, the viability in experiment [2] is 121% and 75.9% and 75.5%. Besides, the nuclear beta-catenin stimulation in experiment [3] (at 10 µM) is 0.4% (inactive); in experiment [3] (stimulation, at 2 µM), 4%. Also, the insulin secretion stimulation in experiment [4] was -0.5% (inactive). Further, the viability decrease in experiment [5] was 6.7% (inactive). The tube area decrease in experiment [6] is 8.2% (inactive). Further, the GLP1 secretion stimulation in experiment [7] was -1.8% (inactive). Besides, the inhibition of viability in [8] is 1.15% (inactive). The viability decrease (inhibition) in experiment [9] was -18.3% (inactive); in [10], 2% (inactive). In [11], the red/green cell ratio (normalised) is 0.95 (inactive). Besides, the normalised cell number in [11] (setting [15]) was 1.17; in experiment [11] (setting [16]), 1.11. Moreover, the fold change in experiment [12] (setting [17]) was 1.02 (inactive) and 0.837 (inactive) and 0.836 (inactive); in experiment [12] (setting [18]) it was 2.4 and 1.6 and 1.5. For the same compound, the cell count in experiment [12] (setting [19]) is 10800 and 9100 and 8570; in [12] (setting [20]), 10500 and 10900 and 10300. Also, the z-score in [13] (setting [21]) was 0.502 (inactive) and 0.0491 (inactive); in experiment [13] (setting [22]), -0.015 and -0.95. Also, in experiment [14], the remaining NAD is 10 nM (inactive).
As to `Oc1c(I)cc(Cl)c2cccnc12`, the survival in experiment [1] was 4.42 (inactive). For the same compound, the parasite load remaining in experiment [2] is 11.3% (inactive) and 21.8% (inactive). The viability in experiment [2] was 89.4% and 95.4%. Further, the nuclear beta-catenin stimulation is 55.7% (active) in experiment [3] (at 10 µM) and 6% in experiment [3] (stimulation, at 2 µM). The insulin secretion stimulation in [4] was -0.1% (inactive). For the same compound, the viability decrease in experiment [5] was 82% (active). In addition, in experiment [6], the tube area decrease is 110% (active). The GLP1 secretion stimulation in experiment [7] was -5% (inactive). The inhibition of viability in experiment [8] is 81.2% (active). Further, the viability decrease (inhibition) is 127% (active) in experiment [9] and 97.8% (active) in experiment [10]. The red/green cell ratio (normalised) in [11] was 1 (inactive). Also, the normalised cell number in experiment [11] (setting [15]) and in experiment [11] (setting [16]) was 0.99 throughout. In addition, the fold change in experiment [12] (setting [17]) was 1.06 (inactive) and 0.786 (inactive); in [12] (setting [18]) it was 0.681 and 1.8. In addition, the cell count in experiment [12] (setting [19]) was 5310 and 5470; in experiment [12] (setting [20]) it was 5010 and 6960. Besides, the z-score in [13] (setting [21]) is 0.113 (inactive); in [13] (setting [22]), -0.741. For the same compound, the remaining NAD in experiment [14] was 10 nM (inactive).
Turning to `CC1CCc2c(N3CCC(O)CC3)c(F)cc3c(=O)c(C(=O)O)cn1c23` (configuration not stated), in experiment [2], the parasite load remaining is 84.8% (inactive) and 5.38% (inactive). Also, the viability in experiment [2] is 88.5% and 76.5%. Besides, the nuclear beta-catenin stimulation in [3] (at 10 µM) was 0% (inactive); in experiment [3] (stimulation, at 2 µM), 0.1%. Further, the insulin secretion stimulation in experiment [4] was 1.15% (inactive). The viability decrease in experiment [5] was 74.1% (active). In experiment [6], the tube area decrease is -22.8% (inactive). In addition, in experiment [7], the GLP1 secretion stimulation was 4% (inactive). In experiment [8], the inhibition of viability was 59% (active). In addition, the viability decrease (inhibition) in experiment [9] is 37.2% (inactive); in experiment [10] it was 5.4% (inactive). For the same compound, the red/green cell ratio (normalised) in experiment [11] is 0.89 (inactive). Besides, the values for the normalised cell number in [11] (setting [15]) and in experiment [11] (setting [16]) were 0.98 and 0.87, respectively. Also, the fold change is 0.9 (inactive) and 0.988 (inactive) and 0.927 (inactive) in experiment [12] (setting [17]); 0.795 and 0.525 and 0.967 in experiment [12] (setting [18]). The cell count in experiment [12] (setting [19]) is 8750 and 7880 and 9830; in [12] (setting [20]) it was 9720 and 7980 and 10600. In addition, the z-score was -0.315 (inactive) and -0.705 (inactive) and 0.586 (inactive) in [13] (setting [21]); -0.0888 and -0.895 and -0.392 in experiment [13] (setting [22]). Also, in [14], the remaining NAD is 10 nM (inactive).

For orientation: viability means a read-out of living cells in per cent, often relative to untreated cells.
